This passage reports AC50 and outcome results from PubChem BioAssay (EPA / NIEHS).

SMILES strings stand for the structures. Records with an inconclusive call do not appear. Some structures have more than one record in an assay (separate samples or runs), and their calls can disagree. Active and inactive are the calls of the source. The calls were made as follows, unless noted: active = hit-call score of the fitted dose curve at least 0.9, where 1 is the maximum; inactive = score below 0.9.

Read-out in assay [1]: Human Leukocyte Antigen - DR isotype (HLADR), HLA-DRA (gene 3122)
As to the kind of experiment: BSK_3C_HLADR: BioMAP Diversity Plus: 3C Assay for Human Leukocyte Antigen - DR isotype (HLADR) Biomarker Activity (AID 2283019).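 As to outcome: ELISA of cell-surface HLA-DR on HUVEC 24 h after dosing.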 The following applies: primary human endothelial cells (HUVEC); actives raise or lower the signal. The procedure, abridged: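 HUVEC, 3C stimulation, 24 h post-dose; HLA-DR by ELISA; bidirectional curve fit vs DMSO baseline; gain or loss of signal scored.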

Read-out in assay [2]: Interleukin-8 (IL8), CXCL8 (gene 3576)
In words: BSK_3C_IL8: BioMAP Diversity Plus: 3C Assay for Interleukin-8 (IL8) Biomarker Activity (AID 2283020). The following applies: primary human endothelial cells (HUVEC); actives raise or lower the signal. The procedure, abridged: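 Human vascular endothelial cells (umbilical vein) in the 3C system; IL-8 level detected by ELISA at 24 h post-dose, with DMSO as baseline.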

Read-out in assay [3]: Monokine induced gamma interferon (MIG), CXCL9 (gene 4283)
As to the kind of experiment: BSK_3C_MIG: BioMAP Diversity Plus: 3C Assay for Monokine induced gamma interferon (MIG) Biomarker Activity (AID 2283021).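 As to AC50: MIG protein level measured by immunoassay in the treated endothelial cultures.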 Conditions: primary human endothelial cells (HUVEC); actives raise or lower the signal. The procedure, abridged: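 After 24 h of treatment, human umbilical vein endothelial cultures (3C system) had their MIG biomarker level determined by ELISA, with DMSO serving as negative control.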

Assay [4] concerns the target human Vitamin D Receptor (VDR), VDR (gene 7421) (UniProt P11473). As to the kind of experiment: ATG_VDR_TRANS: Attagene TRANS-FACTORIAL HepG2 Assay for human Vitamin D Receptor (VDR) (AID 2283022; active = hit-call score of the fitted dose curve at least 0.9, where 1 is the maximum). In short, it runs like this:
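RT-PCR/capillary electrophoresis read-out of reporter mRNA induction in transiently transfected HepG2; 24 h dosing; chimeric NR-Gal4 (TRANS format); gain-of-signal fit against DMSO baseline.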

The nature of assay [5]: BSK_3C_SRB: Viability Assessment in the BioMAP Diversity Plus: 3C Assay (AID 2283023).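 Also: fitted both ways against DMSO so a hit may be signal rise or drop.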 Conditions: primary human endothelial cells (HUVEC). In short, it runs like this: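 HUVEC, 24 h post-dose; 10% TCA fix, 0.1% SRB stain, A560 nm. Bidirectional curve fit vs DMSO negative control.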
Read-out in assay [6]: Matrix Metallopeptidase 1 (MMP1), MMP1 (gene 4312)
In words: BSK_BE3C_MMP1: BioMAP Diversity Plus: BE3C Assay for Matrix Metallopeptidase 1 (MMP1) Biomarker Activity (AID 2283024). Conditions: primary human bronchial epithelial cells; actives raise or lower the signal. The procedure, abridged: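 Dose cells, wait 24 h, run MMP1 ELISA; cells are human bronchial epithelial primaries. Both increases and decreases relative to DMSO counted.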

Assay [7] in a line: BSK_3C_Vis: BioMAP Diversity Plus: 3C Assay for Morphology Visualization (AID 2283025).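 Also: fitted both ways so gain or loss versus DMSO counts.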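 As to AC50: light microscopy image of cell morphology used as background control.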 The following applies: primary human endothelial cells (HUVEC). The procedure, abridged:
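Endothelial cells from human umbilical vein were treated with test chemicals for 24 h and inspected by light microscopy for changes in cell conformation.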

Read-out in assay [8]: Pselectin, SELP (gene 6403)
As to the kind of experiment: BSK_4H_Pselectin: BioMAP Diversity Plus: 4H Assay for Pselectin Biomarker Activity (AID 2283026). Conditions: primary human endothelial cells (HUVEC); actives raise or lower the signal. The procedure, abridged: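 Human vascular endothelium from umbilical vein; P-selectin measured by ELISA at 24 h post-dose, with cytotoxicity checked by sulforhodamine B total-protein staining in parallel cultures (0.1% SRB after 10% TCA fixation, read at 560 nm).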

Assay [9] can be described thus: BSK_4H_SRB: Viability Assessment in the BioMAP Diversity Plus: 4H Assay (AID 2283027).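 Also: cells exposed to compound for 24 h before staining.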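 As to AC50: curves fitted both ways versus DMSO so AC50 may be loss or gain.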 The following applies: primary human endothelial cells (HUVEC). The procedure, abridged: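 Human umbilical vein endothelial cells, 24 h after chemical dosing; total protein measured by 0.1% sulforhodamine B staining after 10% TCA fixation, read at 560 nm. Bidirectional fitting against DMSO.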

A short description of assay [10]: BSK_BE3C_SRB: Viability Assessment in the BioMAP Diversity Plus: BE3C Assay (AID 2283028).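 As to AC50: fitted both ways so AC50 may mark signal gain or loss versus DMSO.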 Conditions: primary human bronchial epithelial cells. The procedure, abridged: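 Primary human bronchial epithelium; chemical dosing, 24 h; 10% TCA fix, 0.1% SRB stain, A560; bidirectional fit vs DMSO baseline.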

human Vitamin D Receptor (VDR), VDR (gene 7421), sequence (P11473 whole entry, looked up, the tested form may be a part): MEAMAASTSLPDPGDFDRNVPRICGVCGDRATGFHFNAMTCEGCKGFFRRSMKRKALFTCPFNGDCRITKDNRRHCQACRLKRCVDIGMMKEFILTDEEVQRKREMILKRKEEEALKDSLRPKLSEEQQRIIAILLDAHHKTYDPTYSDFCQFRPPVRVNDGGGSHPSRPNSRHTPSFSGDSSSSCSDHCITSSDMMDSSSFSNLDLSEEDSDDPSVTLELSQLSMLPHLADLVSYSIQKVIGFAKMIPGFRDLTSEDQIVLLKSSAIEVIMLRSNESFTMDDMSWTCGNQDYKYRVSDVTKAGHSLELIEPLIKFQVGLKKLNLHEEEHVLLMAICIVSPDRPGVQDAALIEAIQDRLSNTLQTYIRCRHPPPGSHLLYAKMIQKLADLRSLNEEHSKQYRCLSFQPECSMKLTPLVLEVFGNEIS

In general, AC50 refers to the concentration giving half of the maximal activity seen. `COC(=O)NC(=S)Nc1ccccc1NC(=S)NC(=O)OC`: in assay [1], the AC50 was 14.2 µM (active). Moreover, the result in assay [2], in assay [3], in [4], in assay [5], in assay [6] and in [7] was inactive. The outcome in assay [8], in [9] and in [10] was inactive.
Turning to `COP(=S)(OC)Oc1ccc([N+](=O)[O-])c(C)c1`, the figures for the AC50 in [1], in [5] and in assay [7] were 20 µM (active), 16.5 µM (active) and 39 µM (active), respectively. The outcome in [2], in assay [3], in assay [4], in assay [6], in [8] and in [9] was inactive. Moreover, the outcome in assay [10] was inactive.
Take `CCCCOCN(C(=O)CCl)c1c(CC)cccc1CC`: the AC50 was 31 µM (active) in assay [1]; 34.5 µM (active) in [2]; 32.9 µM (active) in assay [3]; 28.5 µM (active) in [5]; 33.2 µM (active) in assay [6]; 29.4 µM (active) in assay [7]. Besides, the AC50 in [8] is 21.9 µM (active); in [9], 28.2 µM (active); in assay [10], 31.1 µM (active).
`CCN(CC)C(=O)C(C)Oc1cccc2ccccc12` (centres undefined): the outcome in assay [1], in [2], in assay [3], in assay [8], in assay [9] and in assay [10] was inactive. Further, the figures for the AC50 in [5], in assay [6] and in assay [7] were 5.16 µM (active), 5.25 µM (active) and 9.8 µM (active), respectively.
On to `COC(=O)N(C(=O)N1CO[C@@]2(C(=O)OC)Cc3cc(Cl)ccc3C2=N1)c1ccc(OC(F)(F)F)cc1`, for which the result in assay [1], in assay [2], in [3], in assay [4], in assay [6] and in assay [7] was inactive. Besides, the AC50 in [5] was 3.97 µM (active); in assay [8] it was 5.19 µM (active); in assay [9] it was 7.13 µM (active); in [10], 5.81 µM (active).
As to `CNC(=O)N(C)c1nnc(C(C)(C)C)s1`, the result in assay [1], in assay [2], in [3], in assay [4], in [5] and in assay [6] was inactive. Also, the outcome in assay [7], in [8], in assay [9] and in assay [10] was inactive.
For the compound `COCC(C)N(C(=O)CCl)c1c(C)csc1C` (centres undefined), the outcome in assay [1], in [2], in [3], in assay [4], in assay [5] and in [6] was inactive. For the same compound, the result in [7], in assay [8], in assay [9] and in assay [10] was inactive. The AC50 in assay [7] was 39 µM (active); in [8] it was 14.6 µM (active).
Regarding `CC1(C)C(C(=O)OC(C#N)c2cccc(Oc3ccccc3)c2)C1(C)C` (centres undefined), the outcome in [1], in [2], in [3], in assay [4], in assay [6] and in [9] was inactive. Besides, the AC50 in assay [5] was 10.1 µM (active); in assay [7], 39 µM (active); in assay [8], 12.9 µM (active); in assay [10], 6.87 µM (active).
Turning to `CNC(=O)Oc1cccc2ccccc12`, the result in assay [1], in [2], in [3], in assay [4], in [6] and in assay [9] was inactive. Besides, the outcome in assay [10] was inactive. The results for the AC50 in assay [5], in [7] and in assay [8] were 12.4 µM (active), 13.7 µM (active) and 16.7 µM (active), respectively.
On to `CCOc1nc(F)cc2nc(S(=O)(=O)Nc3c(Cl)cccc3Cl)nn12`, for which the outcome in assay [1], in assay [2], in assay [3], in assay [4], in assay [5] and in assay [6] was inactive. The result in assay [7], in [8], in [9] and in assay [10] was inactive.
As to `Clc1nc(Cl)nc(Nc2ccccc2Cl)n1`, the outcome in assay [1], in assay [2], in assay [3], in assay [4], in assay [5] and in assay [6] was inactive. Further, the result in assay [7], in [8], in assay [9] and in assay [10] was inactive.
As to `COC(=O)c1c(C(F)F)nc(C(F)(F)F)c(C2=NCCS2)c1CC(C)C`, the figures for the AC50 in assay [1], in assay [5] and in assay [9] were 25.2 µM (active), 33.3 µM (active) and 36.5 µM (active), respectively. The result in [2], in assay [3], in assay [4], in assay [6], in assay [7] and in [8] was inactive. In addition, in assay [10], the result was inactive.
Consider `COc1ccc(-c2ccccc2)cc1NNC(=O)OC(C)C`, for which the outcome in assay [1], in assay [2], in assay [3], in assay [5], in assay [6] and in assay [7] was inactive. In addition, the result in assay [8], in [9] and in assay [10] was inactive.
For `CSC(=O)c1c(C(F)F)nc(C(F)(F)F)c(C(=O)SC)c1CC(C)C`, the AC50 is 31.1 µM (active) in [1]; 32.4 µM (active) in assay [2]; 14.6 µM (active) in [5]; 6.22 µM (active) in [6]; 13.7 µM (active) in [7]; 15 µM (active) in assay [8]. Also, the AC50 in [9] was 25.7 µM (active); in assay [10], 16.8 µM (active). In addition, the outcome in assay [3] and in assay [4] was inactive.
Take `CCC(C)n1c(=O)[nH]c(C)c(Br)c1=O` (centres undefined): the result in assay [1], in [2], in [3], in assay [4], in assay [5] and in [6] was inactive. In addition, the outcome in [7], in [8], in [9] and in assay [10] was inactive.
`Nc1cnn(-c2ccccc2)c(=O)c1Cl`: the result in [1], in assay [2], in assay [3], in assay [5], in assay [6] and in assay [8] was inactive. For the same compound, the result in [9] and in assay [10] was inactive. Besides, the AC50 in assay [7] was 39 µM (active).
For `COP(=S)(OC)SCn1nnc2ccccc2c1=O`, the AC50 was 30.2 µM (active) in [1] and 35.1 µM (active) in assay [8]. Also, the result in [2], in [3], in assay [5], in assay [6], in assay [7] and in assay [9] was inactive. In assay [10], the outcome was inactive.
Consider `CO/N=C(/C1=NOCCO1)c1ccccc1Oc1ncnc(Oc2ccccc2Cl)c1F`, for which the AC50 in [1] was 9.24 µM (active); in assay [2], 20 µM (active); in [5], 13.4 µM (active); in [7] it was 20 µM (active); in assay [9] it was 8.6 µM (active). The result in [3], in assay [6], in assay [8] and in assay [10] was inactive.
As for `Cc1nc(N(C)C)nc(OC(=O)N(C)C)c1C`, the outcome in assay [1], in assay [2], in assay [3], in assay [5], in assay [6] and in assay [7] was inactive. Also, the outcome in assay [8], in assay [9] and in assay [10] was inactive.
On to `CC(C)(C)C(=O)C(Oc1ccc(Cl)cc1)n1cncn1` (centres undefined), for which, in [1], the concentration at half-maximal activity (AC50) is 31.4 µM (active). The result in assay [2], in [3], in assay [5], in assay [6], in assay [7] and in [8] was inactive. The result in assay [9] and in assay [10] was inactive.
